Inconclusive results are not listed. Entries that show only a call come without a potency. A number with no mark means an inactive call. Activity calls are given as the source filed them. Unless noted, the call rests on the fitted dose curve; in most records, active means well fitted cell-killing curve with a large enough effect in the repeat runs (not every such curve was filed as active); inconclusive means weak or mixed curves, or effect the other way; inactive means no such curve, though single readings can be large or run the other way.
Test system: not listed separately
Test: qHTS assay to identify small molecule agonists of the farnesoid-X-receptor (FXR) signaling pathway - cell viability counter screen (AID 743218; active means well fitted cell-killing curve with a large enough effect in the repeat runs; further: nearly all actives have a fitted effect of over 45% in size)
Conditions: FXR-bla HEK293T viability, CellTiter-Glo luminescence, 16 h; series mostly up to 62.6 µM
Method in brief: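 FXR-UAS-bla HEK 293T cells exposed to compounds for 16 h at 37C. Cytotoxicity read in the same wells by CellTiter-Glo luminescence after 30 min at room temperature, following the beta-lactamase FRET read.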
With Cc1ccc(S)cc1 the Potency was “inactive”.
With CC(=O)OCC(=O)[C@@]12OC(C)(C)O[C@@H]1C[C@H]1[C@@H]3C[C@H](F)C4=CC(=O)C=C[C@]4(C)[C@@]3(F)[C@@H](O)C[C@@]12C the Potency was “inactive”.
In the case of CCC(C(=O)OCCN(CC)CC)c1ccccc1 (configuration not stated), the Potency was “inactive”.
In the case of C[C@@H]1C[C@H]2[C@@H]3CCC4=CC(=O)C=C[C@]4(C)[C@@]3(F)[C@@H](O)C[C@]2(C)[C@H]1C(=O)CO, the Potency was “inactive”.
In the case of CCCCOC(=O)CCS, the Potency was “inactive”.
In the case of CC(C)CCCCCCOC(=O)CCCCC(=O)OCCCCCCC(C)C, the Potency was “inactive”.
In the case of COC(OC)(C(=O)c1ccccc1)c1ccccc1, the Potency was “inactive”.
In the case of CN1Cc2cc(C(=O)N3CCC(C4CCNCC4)CC3)ccc2N[C@@H](CC(=O)O)C1=O, the Potency was “inactive”.
With C1COCO1 the Potency was “inactive”.
With CC(=O)Nc1ccccc1C the Potency was “inactive”.
For Cc1nc2ccccn2c(=O)c1CCN1CCC(C(=O)c2ccc(F)cc2)CC1, the Potency was “inactive”.
In the case of CCOC(=O)OCC, the Potency was “inactive”.
In the case of Cc1ccc(/C=N/n2c(-c3ccccc3)csc2=S)cc1, the Potency was “inactive”.
For COCC(O)CO (configuration not stated), the Potency was “inactive”.
With COc1cc2[nH]c(=O)[nH]c(=O)c2cc1OC the Potency was “inactive”.
In the case of CCC(C)(C)C1CCC(O)CC1 (configuration not stated), the Potency was “inactive”.
In the case of C=CC(=C)CCCC(C)(C)OC(C)=O, the Potency was “inactive”.
For CC(CCc1ccc2c(c1)OCO2)NN (configuration not stated), the Potency was “inactive”.

Target: Bile acid receptor (Homo sapiens) (UniProt Q96RI1)
Sequence (Q96RI1 whole entry, looked up): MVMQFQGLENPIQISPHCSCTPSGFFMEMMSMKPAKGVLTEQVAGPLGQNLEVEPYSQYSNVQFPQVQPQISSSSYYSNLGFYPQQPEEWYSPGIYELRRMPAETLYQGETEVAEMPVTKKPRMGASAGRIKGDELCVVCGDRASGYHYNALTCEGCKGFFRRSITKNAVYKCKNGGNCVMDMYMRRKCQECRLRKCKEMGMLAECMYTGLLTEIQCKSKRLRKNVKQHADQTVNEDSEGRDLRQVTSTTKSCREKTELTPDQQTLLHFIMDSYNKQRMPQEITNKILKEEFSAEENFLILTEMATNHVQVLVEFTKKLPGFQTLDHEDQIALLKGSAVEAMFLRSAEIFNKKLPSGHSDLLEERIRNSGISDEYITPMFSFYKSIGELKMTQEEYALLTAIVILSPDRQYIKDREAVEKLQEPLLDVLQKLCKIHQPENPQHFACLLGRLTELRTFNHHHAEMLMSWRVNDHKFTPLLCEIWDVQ
Test: qHTS assay to identify small molecule agonists of the farnesoid-X-receptor (FXR) signaling pathway (AID 743220; active means well fitted activation curve with a large enough effect in the signal ratio in the repeat runs, not every such curve was filed as active; the % refers to the signal ratio)
Conditions: HEK293T FXR-UAS-bla, beta-lactamase FRET ratio, 16 h; series mostly up to 62.6 µM
Method in brief: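 Beta-lactamase reporter under UAS control in GeneBLAzer FXR HEK 293T cells (5000/well) measured with LiveBLAzer FRET substrate after 2 h at room temperature. Compound exposure lasted 16 h at 37C.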
In the case of NC(=O)N(O)[C@@H]1C=C[C@H](Oc2cccc(Oc3ccc(F)cc3)c2)C1, the Potency was “inactive”.
For CC(COc1ccc(C(C)(C)C)cc1)OS(=O)OCCCl (configuration not stated), the Potency was “inactive”.
For CCCCOC(=O)CCS, the Potency was “inactive”.
With CC(C)CCCCCCOC(=O)CCCCC(=O)OCCCCCCC(C)C the Potency was “inactive”.
In the case of C=CCNc1nc(NCC=C)nc(N2CCN(C(c3ccc(F)cc3)c3ccc(F)cc3)CC2)n1, the Potency was “inactive”.
With Cc1nc2ccccn2c(=O)c1CCN1CCC(C(=O)c2ccc(F)cc2)CC1 the Potency was “inactive”.
With CCCC(=O)O[C@]1(C(=O)COC(=O)CC)CC[C@H]2[C@@H]3CCC4=CC(=O)CC[C@]4(C)[C@H]3[C@@H](O)C[C@@]21C the Potency was “inactive”.

Test system: not listed separately
Test: qHTS assay to identify small molecule antagonists of the farnesoid-X-receptor (FXR) signaling pathway - cell viability counter screen (AID 743221); further: nearly all actives have a fitted effect of over 50% in size
Conditions: FXR-bla HEK293T viability, CellTiter-Glo luminescence, 16 h; series mostly up to 62.6 µM
Method in brief: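 After a 5 h settling period, FXR-bla HEK 293T cells receive compound and chenodeoxycholic acid (50 uM final) and incubate 16 h at 37 C; CellTiter-Glo luminescence, read after 30 min at room temperature, reports cell viability.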
In the case of CC1CC(O)CC(C)(C)C1 (configuration not stated), the Potency was “inactive”.
For Cc1ccnc2ccccc12, the Potency was “inactive”.
With Cc1nc2ccccc2s1 the Potency was “inactive”.
In the case of Nc1nccs1, the Potency was “inactive”.
With CC1CN(c2cc3c(cc2F)c(=O)c(C(=O)O)cn3-c2ccc(F)cc2F)CCN1 (configuration not stated) the activity change, negative = cytotoxicity was -0.0684% [at 5.95 µM].
For CCCOC(=O)c1ccc(N)cc1, the Potency was “inactive”.
For O=Cc1c(Cl)cccc1Cl, the Potency was “inactive”.
In the case of CCCOCCOCCO, the Potency was “inactive”.
In the case of C/C(=N/NC(=O)c1ccncc1)C(=O)O, the Potency was “inactive”.
For OCCSc1ccccc1, the Potency was “inactive”.
In the case of CCOC(=O)c1ccccc1OC, the Potency was “inactive”.
For ON(Cc1ccccc1)Cc1ccccc1, the Potency was “inactive”.
With Nc1ccc(Cl)cc1[N+](=O)[O-] the Potency was “inactive”.
With CCC1(C)CC(=O)NC1=O (configuration not stated) the Potency was “inactive”.
With C=CC(C)(O)CCCC(C)CCCC(C)CCCC(C)C (configuration not stated) the Potency was “inactive”.
In the case of CCC(C)=O, the Potency was “inactive”.
With NC(=O)N(O)[C@@H]1C=C[C@H](Oc2cccc(Oc3ccc(F)cc3)c2)C1 the Potency was “inactive”.
In the case of CC1=NN(c2ccc(C(=O)O)cc2)C(=O)C1, the Potency was “inactive”.
In the case of CC(COc1ccc(C(C)(C)C)cc1)OS(=O)OCCCl (configuration not stated), the Potency was “inactive”.
With O=C(O)Cc1ccc(-c2ccccc2)cc1 the Potency was “inactive”.
For Cc1ccc(S)cc1, the Potency was “inactive”.
With CC(=O)OCC(=O)[C@@]12OC(C)(C)O[C@@H]1C[C@H]1[C@@H]3C[C@H](F)C4=CC(=O)C=C[C@]4(C)[C@@]3(F)[C@@H](O)C[C@@]12C the Potency was “inactive”.
In the case of CCC(C(=O)OCCN(CC)CC)c1ccccc1 (configuration not stated), the Potency was “inactive”.
For C[C@@H]1C[C@H]2[C@@H]3CCC4=CC(=O)C=C[C@]4(C)[C@@]3(F)[C@@H](O)C[C@]2(C)[C@H]1C(=O)CO, the Potency was “inactive”.
With CCCCOC(=O)CCS the Potency was “inactive”.
In the case of COC(OC)(C(=O)c1ccccc1)c1ccccc1, the Potency was “inactive”.
With CN1Cc2cc(C(=O)N3CCC(C4CCNCC4)CC3)ccc2N[C@@H](CC(=O)O)C1=O the Potency was “inactive”.
For C1COCO1, the Potency was “inactive”.
In the case of CC(=O)Nc1ccccc1C, the Potency was “inactive”.
In the case of C=CCNc1nc(NCC=C)nc(N2CCN(C(c3ccc(F)cc3)c3ccc(F)cc3)CC2)n1, the Potency was “inactive”.
With CCOC(=O)OCC the Potency was “inactive”.
For Cc1ccc(/C=N/n2c(-c3ccccc3)csc2=S)cc1, the Potency was “inactive”.
With COCC(O)CO (configuration not stated) the Potency was “inactive”.
In the case of COc1cc2[nH]c(=O)[nH]c(=O)c2cc1OC, the Potency was “inactive”.
In the case of CCC(C)(C)C1CCC(O)CC1 (configuration not stated), the Potency was “inactive”.
With CCCC(=O)O[C@]1(C(=O)COC(=O)CC)CC[C@H]2[C@@H]3CCC4=CC(=O)CC[C@]4(C)[C@H]3[C@@H](O)C[C@@]21C the Potency was “inactive”.
In the case of C=CC(=C)CCCC(C)(C)OC(C)=O, the Potency was “inactive”.
With CC(CCc1ccc2c(c1)OCO2)NN (configuration not stated) the Potency was “inactive”.

Target: Vitamin D3 receptor (Homo sapiens) (UniProt P11473)
Sequence (P11473 whole entry, looked up): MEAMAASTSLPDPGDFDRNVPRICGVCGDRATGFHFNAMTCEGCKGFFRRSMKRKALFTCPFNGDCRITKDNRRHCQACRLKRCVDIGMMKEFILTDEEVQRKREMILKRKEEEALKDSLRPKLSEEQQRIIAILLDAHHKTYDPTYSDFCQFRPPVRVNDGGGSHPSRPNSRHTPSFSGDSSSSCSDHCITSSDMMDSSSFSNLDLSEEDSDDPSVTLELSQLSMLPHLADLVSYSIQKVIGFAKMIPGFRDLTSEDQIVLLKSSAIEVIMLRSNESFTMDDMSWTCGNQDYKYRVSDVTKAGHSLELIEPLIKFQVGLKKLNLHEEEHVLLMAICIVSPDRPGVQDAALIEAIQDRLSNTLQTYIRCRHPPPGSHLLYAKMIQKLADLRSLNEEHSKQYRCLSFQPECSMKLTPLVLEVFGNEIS
Test: qHTS assay to identify small molecule agonists of the vitamin D receptor (VDR) signaling pathway (AID 743222; calls by dose curve)
Conditions: HEK293T VDR-UAS-bla, beta-lactamase FRET ratio, 16 h; series mostly up to 63.5 µM
Method in brief: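 VDR-bla cells plated 4 h at 37 C, then exposed to compounds for 16 h at 37 C. Beta-lactamase reporter activity measured by fluorescence after 2 h room-temperature loading with LiveBLAzer B/G FRET substrate.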
For Cc1nc2ccccc2s1, the outcome was “inactive”.
In the case of Nc1nccs1, the outcome was “inactive”.
CC1CN(c2cc3c(cc2F)c(=O)c(C(=O)O)cn3-c2ccc(F)cc2F)CCN1 (configuration not stated) gave an activation of 5.04% [at 6.01 µM].
For CCCOC(=O)c1ccc(N)cc1, the outcome was “inactive”.
In the case of O=Cc1c(Cl)cccc1Cl, the outcome was “inactive”.
In the case of C/C(=N/NC(=O)c1ccncc1)C(=O)O, the outcome was “inactive”.
In the case of CCOC(=O)c1ccccc1OC, the outcome was “inactive”.
In the case of ON(Cc1ccccc1)Cc1ccccc1, the outcome was “inactive”.
With Nc1ccc(Cl)cc1[N+](=O)[O-] the outcome was “inactive”.
In the case of C=CC(C)(O)CCCC(C)CCCC(C)CCCC(C)C (configuration not stated), the outcome was “inactive”.
For CCC(C)=O, the outcome was “inactive”.
With CC1=NN(c2ccc(C(=O)O)cc2)C(=O)C1 the outcome was “inactive”.
With O=C(O)Cc1ccc(-c2ccccc2)cc1 the outcome was “inactive”.
In the case of CC(=O)OCC(=O)[C@@]12OC(C)(C)O[C@@H]1C[C@H]1[C@@H]3C[C@H](F)C4=CC(=O)C=C[C@]4(C)[C@@]3(F)[C@@H](O)C[C@@]12C, the outcome was “inactive”.
In the case of CCC(C(=O)OCCN(CC)CC)c1ccccc1 (configuration not stated), the outcome was “inactive”.
With CCCCOC(=O)CCS the outcome was “inactive”.
In the case of COC(OC)(C(=O)c1ccccc1)c1ccccc1, the outcome was “inactive”.
With C1COCO1 the outcome was “inactive”.
In the case of CC(=O)Nc1ccccc1C, the outcome was “inactive”.
For C=CCNc1nc(NCC=C)nc(N2CCN(C(c3ccc(F)cc3)c3ccc(F)cc3)CC2)n1, the outcome was “inactive”.
In the case of Cc1ccc(/C=N/n2c(-c3ccccc3)csc2=S)cc1, the outcome was “inactive”.
For COc1cc2[nH]c(=O)[nH]c(=O)c2cc1OC, the outcome was “inactive”.
For CCCC(=O)O[C@]1(C(=O)COC(=O)CC)CC[C@H]2[C@@H]3CCC4=CC(=O)CC[C@]4(C)[C@H]3[C@@H](O)C[C@@]21C, the outcome was “inactive”.
With C=CC(=C)CCCC(C)(C)OC(C)=O the outcome was “inactive”.

From PubChem BioAssay (Tox21)
